# Results taken from the supplement of paper PMC4188521.
# Compound: CCc1cnn2c(NCc3ccc[n+]([O-])c3)cc(N3CCCC[C@H]3CCO)nc12 [dinaciclib]
# Assay: cell viability remaining relative to DMSO control; higher = less cytotoxic (more viable cells)
# Conditions: 100 nM; 24 h
# Summary of the method: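 Remaining viability, expressed as a percentage of the DMSO control, compares luminescence in treated wells with that in DMSO-treated control wells. Solid tumour cell lines from commercial banks received 100 nM of the test compound for 24 hr, with final DMSO kept at ≤0.2%. Viability was read as ATP luminescence using CellTiter-Glo, and values are means from 2–6 plates run in triplicate wells.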
row,Target,cell viability remaining [%]
1,SW1463,87.4
2,HEC265,46.7
3,OE19,77.7
4,SKUT1,74.7
5,MDAMB436,67.8
6,SKMEL31,66.9
7,CAL27,11.2
8,A549,55.3
9,A673,29.2
10,KURAMOCHI,121
11,H4,34.1
12,HEC251,91.8
13,FADU,31.8
14,EN,51.9
15,COLO205,22.4
16,H1792,60.9
17,COLO320DM,17.1

row,Target,cell viability remaining [%]
1,BT483,83.9
2,COV644,23.3
3,SJRH30,12
4,BT20,45.2
5,SKCO1,89.8
6,DKMG,44
7,AZ521,56.1
8,MFE296,47.4
9,SNU16,52.2
10,SW1116,86.8
11,LS180,85.7
12,A2780,44.5
13,CAOV3,42.2
14,HCC1954,38
15,HS852T,54.3
16,RD,41.1
17,SKMES1,53.9
